Sampled rows, rich in hits. Any-hit rate of the full collection: about 0.59%.
BCR signal inh: blocks chronic active B-cell receptor signaling; 340,000 tested, 0.05% active; Potency, µM (top dose mostly 46.1 µM), for inactives: top-dose activity change, negative = inhibition, usual class: inhibitors; AID 493014; ABC-DLBCL IkBa-CBG/CBR reporter, luminescence ratio, 4 h; active = well fitted inhibition curve with a large enough effect in the signal ratio, with a control signal flat, not every such curve was filed as active; inconclusive = small, poorly fitted or top-dose-only effect, or effect the other way, or a change in a side signal; the % refers to the signal ratio;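 note: potency is the fitted concentration of half-maximal effect; plate controls were basal doxycycline-induced cells for no effect and cells given 10 µM MG132 for full effect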
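TMD8 human ABC-DLBCL cells with doxycycline-inducible IκBα–green luciferase fusion and unfused red luciferase, in 0.5% FBS medium; compounds up to 46 uM, 4 h at 37C. Green/red luminescence ratio, filter-overlap corrected, fitted to concentration-response curves.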
B2AR arrestin: beta2AR (human) beta-arrestin recruitment activity; beta-arrestin recruitment to beta2AR, cell-based reporter; Potency, µM (top dose mostly 46.1 µM), for inactives: at the top dose activation, actives largely listed as activators; 330,000 tested, 0.02% active; AID 492947;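 note: potency is the fitted concentration of half-maximal effect; 0% = DMSO controls and full agonism = EC100 isoproterenol or metaproterenol; nearly all actives have a fitted effect of over 65% in size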
Target sequence (P07550 whole entry, looked up): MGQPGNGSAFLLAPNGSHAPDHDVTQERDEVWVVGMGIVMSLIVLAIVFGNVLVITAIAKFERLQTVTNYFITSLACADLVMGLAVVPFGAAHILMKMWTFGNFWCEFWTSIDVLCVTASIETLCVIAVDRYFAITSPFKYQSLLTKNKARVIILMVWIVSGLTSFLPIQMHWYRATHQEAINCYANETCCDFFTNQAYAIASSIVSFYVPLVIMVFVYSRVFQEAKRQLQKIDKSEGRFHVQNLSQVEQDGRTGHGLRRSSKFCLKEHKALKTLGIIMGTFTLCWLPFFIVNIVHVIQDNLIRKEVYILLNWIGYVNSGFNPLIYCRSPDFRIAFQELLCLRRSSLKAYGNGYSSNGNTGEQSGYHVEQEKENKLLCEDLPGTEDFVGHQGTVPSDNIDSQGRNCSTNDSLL
RXFP1 agonist: RXFP1 (human) receptor agonism | 370,000 tested, 0.3% active | Potency, µM (series often up to 57.5 µM), for the others: at the highest dose activation, actives largely listed as activators | HEK293T-RXFP1 cAMP TR-FRET, 30 min; response scale: percent of porcine relaxin response, buffer zero | Q9HBX9; note: potency is the fitted concentration of half-maximal effect; nearly all actives have a fitted effect of over 60% in size
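cAMP rise read by TR-FRET after 30 min, 37C compound exposure (up to 58 uM) in RXFP1-transfected HEK293 cells with Ro 20174 present. EC50 from Hill-equation fits, with 29 nM porcine relaxin as 100% and buffer as basal.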
RXFP1 antag: blocks the human relaxin receptor RXFP1; HEK293-RXFP1, relaxin-stimulated cAMP HTRF, 30 min; stronger effect = lower value; activity change, negative = inhibition, % at 57.5 µM; AID 1259400; Q9HBX9; 350,000 tested, 0.59% active;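 active = activity change of -60% or lower, but not beyond a set lower limit; inconclusive = change between -60% and -40%, or beyond the set limit; inactive = change above -40%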
Active calls of the source: *; ? = inconclusive; nt = no result shown; ! = not active in a repeat; [ ] = remark or other dose. Unless noted, calls come from the whole dose curve; as a rule, active = well fitted activation curve with a large enough effect; inconclusive = small, poorly fitted or top-dose-only effect; inactive = flat fitted curve, though single readings scatter. Unless noted, % is set by controls: 0 for no effect and ±100 for the full control effect.

SMILES	BCR signal inh	B2AR arrestin	RXFP1 agonist	RXFP1 antag
Cc1ccccc1C(=O)NCc1nc2cccnc2n1Cc1ccccc1	nt	nt	2%	-8
O=[N+]([O-])c1cc(CN2CCOCC2)c2cccnc2c1O	6%	0%	0%	-102*
CCN(CC)c1ccc(Nc2cc3n(c(=O)n2)CCc2cc(OC)c(OC)cc2-3)cc1	11µM*	0%	0%	0
COc1ccc(-c2ccc(CCC(=O)O)n2-c2ccccc2C(F)(F)F)cc1	nt	nt	0%	nt
Cc1cccc(-c2cc3nc(C)c(C)c(NCCCn4ccnc4)n3n2)c1	-2%	0%	8%	-98*
CCOc1ccc(NC(=O)c2cnn(-c3ccc(C)c(C)c3)c2C2CCN(C(=O)OC(C)(C)C)CC2)cc1	nt	nt	2%	-10
COc1ccc(N2CCN(C(=O)C3CCN(S(=O)(=O)c4cccc5nonc45)CC3)CC2)cc1	-6%	nt	-1%	-9
O=C(Cc1cccc2ccccc12)NC(NC(=S)Nc1ccccc1Cl)C(Cl)(Cl)Cl (stereo not given)	-5%	-2%	5%	-63*
Cc1ccc(SCCNC(=O)CN(c2ccccc2)S(=O)(=O)N(C)C)cc1	nt	nt	2%	nt
OCCSc1ncnc2c1oc1ccccc12	?	0%	12%	-2
Nc1cc(C(F)(F)F)ccc1S	nt	nt	nt	-8
CN(CCO)C(=O)c1ccc(-c2nn(C)c(=O)c3ccccc23)cc1	?	6%	3%	-19
CCCc1ccccc1OCCNS(=O)(=O)c1cc2c(cc1C)OCC(=O)N2	?	0%	3%	-62*
CC(C)[C@H](NC(=O)[C@@H]1Cc2ccccc2CN1C(=O)OC(C)(C)C)C(=O)NC1CCCC1	-2%	0%	2%	-103*
CC1C/C(=N\NC(N)=S)c2cc(Cl)ccc2S1 (stereo not given)	?	6.3µM*	-15%	-8
CC12CC3CC(C)(C1)CC(C(=O)N1CCCC1)(C3)C2	3%	3%	2%	-88*
CC(=O)Nc1ccc(Br)c2ccccc12	1%	0%	28µM*	4
CCCCOc1ccc(OC(=O)c2sc3ncn(Cc4cccc(F)c4)c(=O)c3c2C)cc1	?	nt	2%	-6
O=C1c2cccc3c([N+](=O)[O-])ccc(c23)C(=O)N1Cc1cccnc1	?	0%	9%	-77*
COc1ccc(CC(=O)N/N=C/c2cccnc2)cc1OC	-5%	0%	32µM*	7
O=P(CCCCCCCCCP(=O)(c1ccccc1)c1ccccc1)(c1ccccc1)c1ccccc1	?	0%	0%	-72*
O=C(Nc1ccc(Cl)cc1)Nc1ccc(Cl)c(C(F)(F)F)c1	nt	nt	nt	-93*
Cc1nn(CC(=O)N2CCN(c3cccc(C(F)(F)F)c3)CC2)c(=O)c2cccn12	-1%	0%	35µM*!	-9
Cc1nc2scc(C)n2c(=O)c1S(=O)(=O)N1CCN(c2ccccn2)CC1	0%	-1%	25µM*	18
CC(CC1c2ccccc2CCc2ccccc21)CN(C)C (stereo not given)	nt	nt	nt	-27
SMILES	BCR signal inh	B2AR arrestin	RXFP1 agonist	RXFP1 antag
Cc1cccc(-n2c(-c3csc4ccccc34)n[nH]c2=S)c1	-5%	-1%	3%	-117*
CC(C)C(=O)N(c1cc2sc(=O)oc2c2ccccc12)S(=O)(=O)c1cccs1	?	0%	-2%	-68*
CC[N+](CC)(CCCCS(=O)(=O)[O-])CCNP1(=O)C=C(c2ccccc2)OC(c2ccccc2)=C1	0%	0%	16µM*	5
CN1CCN(C(=O)CCCOc2cc(=O)n(C)c3ccccc23)CC1	26µM*	0%	3%	-8
COC(=O)c1ccc(C(=O)OC)c(NC(=O)c2ccc(-c3ccccc3)s2)c1	nt	nt	7%	-3
C=C1C(=C/C=C2\CCC[C@]3(C)[C@@H]([C@H](C)/C=C/[C@@H](O)C4CC4)CC[C@@H]23)C[C@@H](O)C[C@@H]1O	nt	nt	nt	-72*
OCCN(CCO)c1ccc(C(c2ccccc2Cl)c2ccc(N(CCO)CCO)cc2Cl)c(Cl)c1	?	-1%	1%	-60*
CC(C)OCCCn1c(=O)c2ccccc2n2c(-c3ccccc3)nnc12	nt	nt	4%	-3
CN(C)c1ccc(NC(=O)N2CCOCC2)cc1	?	0%	0%	-69*
c1ccc(Sc2ccccn2)cc1	nt	nt	nt	-7
CCc1ccc(OCC(=O)N(Cc2ccc(C)cc2)Cc2ccco2)cc1	nt	nt	0%	-61*
Cc1ccc(S(=O)(=O)/N=C(/Nc2ccccc2C)c2ccccc2)cc1	6%	6%	nt	9
COc1ccc(-c2nc3ccccc3n3c(-c4ccc(OC)cc4)c4c(=O)n(C)c(=O)n(C)c4c23)cc1	nt	nt	1%	-3
CCC(C)NCCCOc1ccc(Cl)cc1C(C)(C)C (stereo not given)	-9%	0%	0%	8
Cc1ccc2nc(-c3cc(NC(=O)/C=C/c4ccccc4)ccc3Cl)oc2c1	nt	nt	0%	-16
CC(NCc1ccc(OCc2ccc(Cl)cc2)cc1)C(O)c1ccccc1 (stereo not given)	-9%	0%	2%	-100*
CCCC[C@]12Cc3cc(C#N)ccc3C(O1)c1c(cc(C)n(Cc3ccccc3)c1=O)O2	?	0%[9.22 µM]	3.2µM*	nt
Cc1cc(C)n(-c2nc(NCCN(C)C)c3c4c(sc3n2)COC(C)(C)C4)n1	?	0%	-4%	-72*
C[C@@H]1C[C@H]2[C@@H]3CCC4=CC(=O)C=C[C@]4(C)[C@@]3(F)[C@@H](O)C[C@]2(C)[C@@]1(O)C(=O)COC(=O)c1ccncc1	nt	nt	nt	-11
O=C(O)c1cccc(-c2noc(-c3ccccc3F)n2)c1	nt	nt	nt	-27
c1ccc(CCNCCCOc2cccc3ccccc23)cc1	-5%	-1%	1%	-95*
Cc1ccc(-c2nc(C(=O)NC3CCCCCC3)no2)cc1	nt	nt	nt	-61*
N#C/C(=C\c1c(Cl)cccc1Cl)c1nc2ccccc2[nH]1	?	0%	-2%	-3
Cc1cc(Br)c2c(c1)/C(=C/C(=O)c1cccs1)C(=O)N2	?	0%	4%	nt
CNc1cc(-n2nc(C)cc2-c2ccccc2)ncn1	-5%	-1%	-1%	0
SMILES	BCR signal inh	B2AR arrestin	RXFP1 agonist	RXFP1 antag
CCN(CC)S(=O)(=O)c1cc(NC(=O)c2ccc3c(c2)NC(=O)C(C)S3)ccc1C (stereo not given)	?	0%	0%	-76*
C#CCOc1c(Br)cc(C2C(C(=O)OC)=C(C)NC3=C2C(=O)c2ccccc23)cc1OCC (stereo not given)	nt	nt	7%	-4
O=c1cc(-c2c(O)c3ccccc3n(Cc3ccccc3)c2=O)[nH][nH]1	?	-1%	1%	-84*
CN(CC(=O)Nc1ccc(Cl)c(Cl)c1)CC(=O)N1CCCCCC1	nt	nt	nt	-1
CC(C)(C)OC(=O)N1Cc2ccccc2C[C@H]1C(=O)NC1CCCC1	0%	0%	1%	3
CC(=O)Nc1cccc(-c2csc(Nc3ccc(C)cn3)n2)c1	?	0%	-1%	-60*
CCCc1ncc(C(=O)O)s1	nt	nt	nt	0
